Results reported in PubChem BioAssay (NCATS).
Results filed as inconclusive are left out. Activity calls are given as the source filed them. Calls follow the shape of the dose curve; as a rule, active = well fitted curve in the direction sought with a large enough effect; inconclusive = small, poorly fitted or top-dose-only effect, or another doubt; inactive = no such curve, though single readings can be large; an effect the other way counts as inactive or inconclusive.

Assays:
[1] = NS1 protein of Zika virus - qHTS assay to identify small molecule inhibitors in human HEK 293 cells (AID 1347053); also: series mostly up to about 46 µM; nearly all actives have a fitted effect of over 55% in size
How it was run: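 Read-out is a two-antibody TR-FRET for ZIKV NS1, normalized between uninfected cells and infected cells. Compound added 1 h before MR766 infection at MOI 0.5; human HEK 293 cells incubated 24 h, 37 C.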

[2] = qHTS of pediatric cancer cell lines to identify multiple opportunities for drug repurposing: Primary screen for TC32 cells (AID 1347089); also: nearly all actives have a fitted effect of over 60% in size
How it was run: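 Measured quantity: luminescence from CellTiter-Glo, reflecting metabolically active TC32 cells following 48 h of compound. Curves came straight from multi-point titrations, with 8 or 11 points in primary and 11 in confirmatory screening.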

[3] = qHTS of pediatric cancer cell lines to identify multiple opportunities for drug repurposing: Primary screen for DAOY cells (AID 1347090); also: series mostly up to about 46 µM; nearly all actives have a fitted effect of over 55% in size
How it was run: (§1)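 Cell viability, CellTiter-Glo luminescence; 500-1,000 cells/well, 8- or 11-point titration, 48 h compound exposure at 37 degrees C, 5% CO2. Controls: DMSO neutral, bortezomib 2.3 µM final as positive.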

[4] = qHTS of pediatric cancer cell lines to identify multiple opportunities for drug repurposing: Primary screen for SJ-GBM2 cells (AID 1347091)
How it was run: as §1

[5] = qHTS of pediatric cancer cell lines to identify multiple opportunities for drug repurposing: Primary screen for A673 cells (AID 1347092); also: nearly all actives have a fitted effect of over 45% in size
How it was run: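 Cells are plated, rested 5 h, dosed by pintool, incubated 48 h, then lysed with CellTiter-Glo and read by luminescence. DMSO is the neutral control; bortezomib at 2.3 uM final is the positive control.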

[6] = qHTS of pediatric cancer cell lines to identify multiple opportunities for drug repurposing: Primary screen for SK-N-MC cells (AID 1347093); also: series mostly up to about 46 µM
How it was run: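 Metabolically active cells were quantified by ATP-dependent luminescence (CellTiter-Glo, 15 min at room temperature) following 48 h treatment. Cells had been plated at 500-1,000 per well and settled for 5 h beforehand.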

[7] = qHTS of pediatric cancer cell lines to identify multiple opportunities for drug repurposing: Primary screen for NB-EBc1 cells (AID 1347095)
How it was run: (§2)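 Luminescence from CellTiter-Glo served as readout of metabolically active cells after 48 h compound exposure. Titrations: MIPE 11-point, from 0.78 nM; NPC 8-point, from 0.59 nM (final). Concentration-response curves came straight from the primary screen.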

[8] = qHTS of pediatric cancer cell lines to identify multiple opportunities for drug repurposing: Primary screen for Saos-2 cells (AID 1347097); also: nearly all actives have a fitted effect of over 40% in size
How it was run: as §2

[9] = qHTS of pediatric cancer cell lines to identify multiple opportunities for drug repurposing: Primary screen for SK-N-SH cells (AID 1347098); also: nearly all actives have a fitted effect of over 65% in size
How it was run: (§3)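 Cells (500-1,000/well) rested 5 h, then received compounds for 48 h; metabolically active cells were measured by CellTiter-Glo luminescence. Final concentrations spanned up to 46 µM (MIPE, 11-point) or 0.59 nM-46 µM (NPC, 8-point) in primary screens, 11-point in follow-ups.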

[10] = qHTS of pediatric cancer cell lines to identify multiple opportunities for drug repurposing: Primary screen for LAN-5 cells (AID 1347100)
How it was run: as §3

[11] = qHTS of pediatric cancer cell lines to identify multiple opportunities for drug repurposing: Primary screen for BT-12 cells (AID 1347101); also: nearly all actives have a fitted effect of over 25% in size
How it was run: as §3

[12] = qHTS of pediatric cancer cell lines to identify multiple opportunities for drug repurposing: Primary screen for Rh18 cells (AID 1347102); also: nearly all actives have a fitted effect of over 65% in size
How it was run: as §3

[13] = qHTS of pediatric cancer cell lines to identify multiple opportunities for drug repurposing: Primary screen for OHS-50 cells (AID 1347103); also: nearly all actives have a fitted effect of over 40% in size
How it was run: as §3

[14] = qHTS of pediatric cancer cell lines to identify multiple opportunities for drug repurposing: Primary screen for RD cells (AID 1347104); also: nearly all actives have a fitted effect of over 55% in size
How it was run: as §2

[15] = qHTS of pediatric cancer cell lines to identify multiple opportunities for drug repurposing: Primary screen for MG 63 (6-TG R) cells (AID 1347105); also: nearly all actives have a fitted effect of over 50% in size
How it was run: as §2

[16] = qHTS of pediatric cancer cell lines to identify multiple opportunities for drug repurposing: Primary screen for control Hh wild type fibroblast cells (AID 1347106);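 also: series mostly up to about 46 µM; a drop in luminescence marks cytotoxicity and a rise apparent proliferation; nearly all actives have a fitted effect of over 55% in size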
How it was run: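 Cells (500-1,000/well) in growth media were settled 5 h at 37 degrees C, then given compounds for 48 h. Viability was read as CellTiter-Glo luminescence. Primary runs used MIPE at 11 points (0.78 nM-46 µM) and NPC at 8 points (0.59 nM-46 µM); follow-ups used 11 points.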

[17] = qHTS of pediatric cancer cell lines to identify multiple opportunities for drug repurposing: Primary screen for Rh30 cells (AID 1347107); also: series mostly up to about 46 µM; nearly all actives have a fitted effect of over 75% in size
How it was run: as §3

[18] = qHTS of pediatric cancer cell lines to identify multiple opportunities for drug repurposing: Primary screen for BT-37 cells (AID 1347094); also: series mostly up to about 57 µM
How it was run: as §2

[19] = qHTS of pediatric cancer cell lines to identify multiple opportunities for drug repurposing: Primary screen for U-2 OS cells (AID 1347096); also: nearly all actives have a fitted effect of over 50% in size
How it was run: as §3

[20] = qHTS of pediatric cancer cell lines to identify multiple opportunities for drug repurposing: Primary screen for NB1643 cells (AID 1347099); also: nearly all actives have a fitted effect of over 50% in size
How it was run: as §2

Measured: Potency

Cc1ccc(C(C)C)c(O)c1
not listed: [18] | [19] | [20]
inactive: all other assays above

Cc1c(NC(=O)c2cccnc2)c(=O)n(-c2ccccc2)n1C
not listed: [4] | [15] | [20]
inactive: all other assays above

COc1ccc2cc(CCC(C)=O)ccc2c1
not listed: [5] | [13]
inactive: all other assays above

COc1ccc(NS(=O)(=O)c2ccc(N)cc2)nn1
not listed: [5] | [6]
inactive: all other assays above

CC1CCc2cc(F)cc3c(=O)c(C(=O)O)cn1c23 (stereo unspecified)
not listed: [5] | [15]
inactive: all other assays above

O=C(O)C(S)C(S)C(=O)O (stereo unspecified)
not listed: [5] | [13]
inactive: all other assays above

Cc1c(NC(C)C)c(=O)n(-c2ccccc2)n1C
not listed: [5] | [8] | [13] | [15]
inactive: all other assays above

CCN1CC(CCN2CCOCC2)C(c2ccccc2)(c2ccccc2)C1=O (stereo unspecified)
not listed: [5] | [6] | [18] | [19] | [20]
inactive: all other assays above

COc1ccccc1OC(=O)Oc1ccccc1OC
not listed: [5]
inactive: all other assays above

O=C(O)c1cc(=O)c2ccccc2o1
not listed: [5] | [7] | [20]
inactive: all other assays above

C[n+]1ccccc1/C=N/O
not listed: [5] | [7] | [16]
inactive: all other assays above

CC(=O)N(CC(O)CO)c1c(I)c(C(=O)NCC(O)CO)c(I)c(C(=O)NCC(O)CO)c1I (stereo unspecified)
not listed: [5] | [7] | [8] | [18]
inactive: all other assays above

FC(F)(F)C(Cl)Br (stereo unspecified)
not listed: [5] | [8] | [13] | [15] | [18]
inactive: all other assays above

O=c1[nH]cnc2nc[nH]c12
not listed: [4] | [7]
inactive: all other assays above

CCOc1ccc(C(=O)OCCN(CC)CC)cc1
not listed: [5] | [8] | [16] | [18]
inactive: all other assays above

CC[N+](C)(CC)CCOC(=O)C1c2ccccc2Oc2ccccc21
not listed: [5] | [8] | [16]
inactive: all other assays above

C/C=C/C(=O)N(CC)c1ccccc1C
not listed: [5] | [13] | [15] | [18]
inactive: all other assays above

Cc1c(Cn2ccnc2)c2ccccc2n1CCC(=O)O
not listed: [5] | [8] | [15] | [18] | [20]
inactive: all other assays above

Cc1cc(C)c(NC(=O)CN(CC(=O)O)CC(=O)O)c(C)c1Br
not listed: [5] | [13]
inactive: all other assays above

COc1cc(C(=O)NCCCCCC(=O)O)cc(OC)c1OC
not listed: [5] | [13] | [15] | [16] | [20]
inactive: all other assays above

COC(=O)N/N=C/c1c[n+]([O-])c2ccccc2[n+]1[O-]
not listed: [5] | [9]
inactive: all other assays above

Cn1c([N+](=O)[O-])cnc1COC(N)=O
not listed: [2]
inactive: all other assays above

CC1CC(OC(=O)c2ccccc2O)CC(C)(C)C1 (stereo unspecified)
not listed: [2]
inactive: all other assays above

NS(=O)(=O)c1ccc(NC(=O)CCC(=O)O)cc1
not listed: [5]
inactive: all other assays above

Cc1c(C)c2c(c(C)c1OC(=O)c1cccnc1)CC[C@@](C)(CCC[C@H](C)CCC[C@H](C)CCCC(C)C)O2
not listed: [5] | [8]
inactive: all other assays above

O=C(/C=C/c1ccccc1)OCc1ccccc1
not listed: [2]
inactive: all other assays above

NS(=O)(=O)c1cc(-c2nn[nH]n2)c(NCc2cccs2)cc1Cl
not listed: [5] | [13]
inactive: all other assays above

O=C(/C=C/c1ccc(O)c(O)c1)O[C@@H]1C[C@@](OC(=O)/C=C/c2ccc(O)c(O)c2)(C(=O)O)C[C@@H](O)[C@@H]1O
not listed: [5]
inactive: all other assays above

CNCc1ccccc1
not listed: [5] | [6]
inactive: all other assays above

CCCCCCCCCCCCCCCCC(C(=O)O)C(O)(CC(=O)O)C(=O)O (stereo unspecified)
not listed: [4] | [7]
inactive: all other assays above
